# High-throughput results deposited in PubChem BioAssay by Sanford-Burnham Center for Chemical Genomics.
# ER stress death: ER stress cell death inhibition. CSM14.1 thapsigargin ER stress survival, ATP luminescence. relative survival (cellular ATP), % at 15 µg/mL (by protocol). 0.33% of 48,000 active;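 active = survival measured by cellular ATP above 50% at 15 µg/ml in the first screen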;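 also: cell death triggered by about 15 µM thapsigargin; ATP read 24 h after thapsigargin was added; plate controls were thapsigargin with DMSO for no effect and DMSO without thapsigargin for full effect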
# Starred values were filed as active, the others as inactive. Only a selection was taken, and hits are over-represented in it overall.
SMILES,ER stress death
CCc1ccc(CNCCc2ccc(OC)c(OC)c2)cc1,-10.3
COC(C(=O)Nc1ccc(Br)cc1C(=O)c1ccccc1)c1ccccc1 (configuration not stated),72.1*
O=c1c2ccccc2nc(-c2ccccc2F)n1-c1ccccc1Cl,4.0
COC(C(=O)Nc1ccc(Br)cc1C(=O)c1ccccc1Cl)c1ccccc1 (configuration not stated),11.0
COC(=O)c1[nH]cnc1C(=O)Nc1ccc(Br)cc1C(=O)c1ccccc1,1.0
